Our source for the activation values is PubChem BioAssay AID540308 (The Scripps Research Institute Molecular Screening Center, 2011).

Screen size: about 360,000 compounds; about 3,500 (0.97%) were called active. Many of the other results were omitted from the sample, so actives are more common in it than they were. Unmarked numbers belong to inactive results.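 Rule for the calls: active = activation above a per-plate cutoff, the mean activation of sample wells on that plate plus 3 SD (cut at about 8% in these data); inactive = the rest.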

The target in the assay is Melanocortin receptor 4 (Homo sapiens) (UniProt P32245). The assay is described as follows: MC4R agonists recruiting beta-arrestin, primary screen, cell-based, luminescence, agonist arm of biased-ligand search (AID 540308). The following applies: U2OS MC4R beta-arrestin complementation, at 8.9 µM, stronger effect = higher value, percent of melanotan II response, DMSO zero.
Chain of Melanocortin receptor 4 (Homo sapiens) (P32245 whole entry, looked up): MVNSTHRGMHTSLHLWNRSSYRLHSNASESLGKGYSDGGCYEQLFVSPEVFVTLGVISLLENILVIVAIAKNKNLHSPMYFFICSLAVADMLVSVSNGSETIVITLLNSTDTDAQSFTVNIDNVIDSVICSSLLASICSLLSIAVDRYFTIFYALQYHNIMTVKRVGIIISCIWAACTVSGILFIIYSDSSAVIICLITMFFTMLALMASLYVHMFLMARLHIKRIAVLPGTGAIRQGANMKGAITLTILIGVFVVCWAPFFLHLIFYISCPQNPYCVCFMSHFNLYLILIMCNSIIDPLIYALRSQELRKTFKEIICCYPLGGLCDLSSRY
Regarding `CCCOc1ccc(F)cc1-c1cc(C(=O)NCc2ccc(F)cc2)[nH]n1`, the activation was 0.57%.
Under `CCCNC(=O)C1(C)CCCN(Cc2cccc(C(F)(F)F)c2)C1` (centres undefined) stands 0.13%; under `CCc1nc2c(OCC(=O)C(C)(C)C)cccn2c1N(C)C(=O)c1ccccc1F`, -1.02%; under `Cc1ccc(-n2nc3cc(Cl)c(NC(=O)c4ccco4)cc3n2)cc1`, 9.62% (active).
Under `CCCNC(=O)C1(C)CCCN(C(=O)c2oc3ccccc3c2C)C1` (centres undefined) stands -0.51%; under `COc1ccc(-c2csc(C(O)c3cccc(Cl)c3)n2)cn1` (centres undefined), -0.23%.
The same measure for `COc1ccc(C(C)(NC(C)=O)c2nc(-c3ccc(S(C)(=O)=O)cc3)cs2)cc1` (centres undefined): -1.32%.
Consider `Cc1ccsc1/C=N/NC(=O)Cc1cc(=O)[nH][nH]1`, for which the activation was -1.77%.
Under `CCC(=O)c1cc2c(cc1NC(=O)c1cccs1)OCCO2` stands 23.2% (active); under `Cc1nc2nc(SCC(=O)Nc3cccc(F)c3)[nH]c2cc1Br`, 4.22%.
Regarding `Cc1cc(C(=O)N2CCCC2(C)C(=O)O)c(C)o1` (centres undefined), the activation is -0.89%.
The same measure for `COC(=O)c1ccc(Sc2ccc(F)cc2)c(N)c1`: -1.17%; for `COc1ccccc1N1CCN(C(=O)C(=O)N/N=C/c2ccccc2F)CC1`: -3.16%.
Consider `CCCCNc1c(-c2ccc(OC)c(Sc3ccc(OC)cc3)c2)nc2ccc(Cl)cn12`, for which the activation is -1.91%.
The same measure for `COc1cc(C(=O)OC(C)C(=O)NCC2CCCCC2)cc(NC(=O)c2ccco2)c1OC` (centres undefined): 13.3% (active); for `COc1ccc(-c2sc3ccc(OC)cc3c2C#Cc2ccccn2)cc1`: -2.74%.
In the case of `COc1ccc(NC(=O)c2cc(-c3cc(OC)c(OC)c(OC)c3)nc3ccccc23)c(OC)c1`, the activation was 1.47%.
Under `O=C(CSc1nc2ccccc2c(=O)n1Cc1ccc(F)cc1)NCC1CCCO1` (centres undefined) stands -0.86%; under `O=CNc1cc(-c2ccc(C(=O)N3CCOCC3)cc2)cn2c(-c3ccc(F)cc3)cnc12`, 0.33%.
Under `COc1ccc(NC(=O)/C(C#N)=C\c2cc(OC)c(OCc3ccc(C(=O)O)cc3)cc2Br)cc1` stands -1.04%; under `O=C(COc1ccc2c(c1)CCC2)N1CCN(c2ccc(F)cc2)CC1`, 0.92%; under `CCCC(=O)N1CCC1(C)C(=O)Nc1ccc(-n2cncn2)cc1` (centres undefined), 0.24%.
With `CCc1nc2ccc(C(=O)Nc3cc(-c4ccccc4)ccc3OC)cn2c1N(CC)CC(=O)N(C)C`, the activation is 1.77%.
Under `COc1cccc(NC(=O)C2(C)CCN2Cc2ccccc2Cl)c1` (centres undefined) stands 2.88%; under `Cc1cc(NS(=O)(=O)c2ccc(NC(=O)c3cccc(OC(F)F)c3)cc2)nc(C)n1`, 0.09%.
For `O=C(NCc1ccccc1)C1CCCN(S(=O)(=O)c2cccs2)C1` (centres undefined), the activation was 1.44%.
`COc1ccc(-n2nnnc2-c2nc3ccccc3s2)cc1`: the activation is 9.47% (active).
`CCCCNc1c(-c2cccc(Sc3ccc(OC)cc3)c2)nc2ccccn12`: the activation is 13.9% (active).
For `Cc1nn(C)c(C(=O)NNC(=S)NC2CCCCC2)c1Cl`, the activation is -2.05%.
Turning to `COCc1cccc(-c2csc(C(O)c3ccc(F)cc3)n2)c1` (centres undefined), the activation is -0.9%.
Under `COc1ccc(Cl)cc1-c1cc(C(=O)Nc2cc(OC)c(OC)c(OC)c2)[nH]n1` stands 3.58%; under `CCc1nc2c(OCCOc3ccccc3)cccn2c1N(C)C(=O)c1ccc(OC)cc1`, -0.76%; under `CCCCCCCCCCOC(=O)Cn1c(COc2cccc(OC)c2)[n+](C)c2ccccc21`, 21.1% (active).
Under `Cc1ccc(-c2cnc(C(O)c3cccc(C)c3C)[nH]2)cc1` (centres undefined) stands -0.77%.
The same measure for `CS(=O)(=O)Nc1cccc(-c2cn3ccccc3n2)c1`: -3.26%.
Turning to `Cn1c(-c2ccc(F)cc2)cnc1SCC(=O)NCc1ccco1`, the activation is -1.34%.
The same measure for `Cc1ccccc1-c1csc(C(O)c2cccc(Cl)c2)n1` (centres undefined): -1.62%.
`O=C(Nc1ccc(F)cc1)Nc1nnc([C@H]2C[C@H](O)[C@@H](CO)O2)s1`: the activation is 0.21%.
On to `O=C(NCc1cccnc1)c1cc(C2CCCCN2C(=O)CCc2ccccc2)on1` (centres undefined), for which the activation is -1.7%.
The same measure for `Cc1c(C#N)c(NC(=O)c2ccccc2)n(Cc2ccccc2)c1C`: 1.54%; for `O=C(CSc1ccccc1)Nc1nnc(/C=C/c2ccccc2)s1`: 10.9% (active).
Under `N#Cc1nc(-c2cccc3ccccc23)oc1N` stands -1.15%.
Under `CN1C[C@@H](CO)O[C@@H](n2cnc3c(N4CCN(CCO)CC4)ncnc32)C1` stands -0.08%; under `CC1(C(=O)NS(=O)(=O)Cc2cccc(Cl)c2)CCN1C(=O)Cc1ccc(Cl)cc1Cl` (centres undefined), 1.12%; under `CCSc1nnc(-c2cc3c(s2)-c2ccccc2CC3)o1`, -0.34%.
As to `COc1cccc(CNc2nc(NCc3ccccc3OC)nc3ccsc23)c1`, the activation is -1.7%.
Turning to `Cc1ccc(CC2(C)C(=O)Nc3ccc(OC(F)(F)F)cc32)cc1` (centres undefined), the activation is 6.29%.
Under `CCc1nc2c(OCc3ccc(C(F)(F)F)cc3)cccn2c1N(C)C(=O)CC(C)C` stands -1.6%.
The same measure for `O=C(Nc1nnc([C@H]2C[C@H](O)[C@@H](CO)O2)s1)c1cccc(Cl)c1`: 0.51%.
The same measure for `O=C(NCc1ccc(F)cc1)c1cc(C2CCCCN2C(=O)c2ccccn2)on1` (centres undefined): 1.1%; for `CCN(CC(=O)Nc1c(F)cccc1F)C(=O)c1ccc(S(=O)(=O)N2CCCCC2)cc1`: -2.71%; for `O=C(OCc1cn(-c2ccc(Cl)c(Cl)c2)nn1)c1ccccc1Cl`: 16.5% (active).
Turning to `COc1ccc2nc(NC(=O)c3ccc(Br)s3)sc2c1`, the activation is 16.2% (active).
Under `CNc1cncc(-c2cccc(C(=O)N3CCOCC3)c2)n1` stands -2.12%; under `CCOC(=O)C1CCCN(C(=O)c2cccc3ccccc23)CC1` (centres undefined), -0.59%; under `CCCC(=O)N1CCC1(C)C(=O)NS(=O)(=O)c1ccc(Cl)cc1` (centres undefined), -0.17%.
As for `Cc1ccccc1N/N=C/c1ccc(N2CCOCC2)cc1`, the activation is -1.27%.
The same measure for `CC1(Oc2ccccc2-c2ccno2)CCN(Cc2ccc(-c3ccccc3)o2)C1` (centres undefined): -0.57%.
In the case of `COC(=O)c1ccc(S(=O)(=O)N2CCC(c3nc4ccccc4o3)CC2)cc1`, the activation was -0.95%.
The same measure for `COC(=O)c1c(C)[nH]c(C(=O)NCCc2ccc(S(N)(=O)=O)cc2)c1C`: 0.27%; for `Nc1cccc(-c2cncc(N3CCN(Cc4ccccn4)CC3)n2)c1`: -0.96%.
On to `COc1ccc(NC(=O)CCCC2CCCCC2)c(OC)c1`, for which the activation was -1.23%.
On to `COc1ccc(NC(=O)C2Cc3c(-c4ccc5c(c4)OCO5)ccnc3O2)cn1` (centres undefined), for which the activation was 2.24%.
Turning to `Cc1ccc(NC(=O)Nc2cc(-c3ccccc3)nn2C)cc1Cl`, the activation was -0.42%.
The same measure for `CN(C)CCCOc1ccc(-c2ccc3nccn3c2)cn1`: -1.74%; for `O=C(N[C@@H](Cc1ccccc1)C(=O)OCc1ccccc1)c1nc[nH]c1C(=O)NC1CCNCC1`: -0.82%.
Under `O=C(Nc1ccc(S(=O)(=O)Nc2nccs2)cc1)c1cc(-c2ccncc2)nc2ccccc12` stands 1.73%.
The same measure for `COc1ccc(NC(=O)CN(C)C(=O)c2cc(-c3ccc(C)o3)nc3ccccc23)cc1`: -0.83%.
Turning to `CSc1ccc(/C=N\NC(=O)COc2ccc(Cl)cc2Br)cc1`, the activation was 36.4% (active).
On to `CCN(CCN(C)C)C(=O)c1ccc2nc(C)c(N(C)C(=O)CCc3ccccc3)n2c1`, for which the activation is 0.87%.
As to `Cc1ccc(CNC(=O)Nc2nnc([C@H]3C[C@H](O)[C@@H](CO)O3)s2)cc1`, the activation is -0.78%.
Under `CN1CCC(CN)(N2CCN(c3ccccc3)CC2)CC1` stands 0.54%; under `CCOC(=O)C1(C)CCCN(C(=O)c2cccc(Cl)c2)C1` (centres undefined), 0.39%.
On to `Cc1ccc(S(=O)(=O)N2CCC(C(=O)OCC(=O)N(C)c3ccccc3)CC2)cc1C`, for which the activation was -3.84%.
As for `O=C(OC12CC3CC(CC(C3)C1)C2)c1ccc(NCc2cc(O)ccc2O)cc1`, the activation is 18.7% (active).
Take `Cc1ccc(F)c(NC(=O)CCOc2ccccc2C)c1`: the activation is -0.86%.
As to `COc1cccc(OC)c1C(=O)NC(=S)Nc1ccc(N2CCOCC2)c(Cl)c1`, the activation is -1.34%.
As to `CC[C@]1(C(=O)OC)[C@H]2C(=O)N(Cc3ccccc3)C(=O)[C@H]2[C@H]2CN=C(SCc3ccccc3)N21`, the activation was -0.47%.
As for `COC(=O)c1c(C)[nH]c(C(=O)/C=C/c2ccc(Cl)cc2)c1C`, the activation is 30.6% (active).
Under `CCNC(=O)C1(C)CCCN1C(=O)c1ccc(N(C)C)cc1` (centres undefined) stands -0.82%; under `O=C(Nc1cccc2ncccc12)c1ccc(-c2ccc(Cl)cc2Cl)o1`, 20.2% (active).
As to `Cc1cc(C)cc(C(=O)OCC(=O)NCCNC(=O)COC(=O)c2cc(C)cc(C)c2)c1`, the activation was 12% (active).
Under `CCc1nc2ccc(C(=O)NCc3ccc(OC)cc3)cn2c1N(CC)Cc1cccc(Br)c1` stands -1.05%; under `O=C(CCc1ccccc1)Nc1ccnn1C1CCN(Cc2ccc(OCCO)cc2)CC1`, 1.84%; under `Cc1ccc(NC(=O)c2sc3nc(N)c(C#N)cc3c2N)cc1`, 7.55%.
The same measure for `CCN(C(=O)CSc1nnc(-c2ccncc2)o1)c1ccccc1`: 0.57%.
The same measure for `CC1(C(=O)NS(=O)(=O)c2cccc(F)c2)CCN1C(=O)Cc1ccc(Cl)cc1Cl` (centres undefined): -2.74%; for `CN(C)C(=O)c1cccc(-c2cnc3c(NC=O)cc(-c4ccc(F)cc4)cn23)c1`: 11.3% (active); for `CC(C)c1ccc(Nc2nnc(SCC(=O)c3nnc(-c4ccccc4)o3)s2)cc1`: -0.71%.
